Consider 26 molecules from PubChem BioAssay (Tox21).

The structures appear in SMILES notation. Where “and” joins values, the source holds several entries; their conditions need not be identical. Equal values may be shown once. Records with an inconclusive call do not appear. A call without a number means that no potency is given here. Where a structure was tested more than once in an assay, its records may differ in their call. Calls of active or inactive are those of the source. Calls follow the shape of the dose curve; as a rule, active = well fitted cell-killing curve with a large enough effect in the repeat runs; inconclusive = weak or mixed curves, or effect the other way; inactive = no such curve, though single readings can be large or run the other way.
Potency is read from the fitted curve at half-maximal effect.

This assay is described as follows: qHTS assay for identifying genotoxic compounds that show differential cytotoxicity against isogenic chicken DT40 cell lines with known DNA damage response pathways - Rev3 mutant cell line (AID 743014). Also: nearly all actives have a fitted effect of over 55% in size. The following applies: chicken DT40 Rev3-/- viability, CellTiter-Glo, 40 h; series mostly up to 68.4 µM.
In the case of `CC(C)(C)c1cc(Cc2cc(C(C)(C)C)c(O)c(C(C)(C)C)c2)cc(C(C)(C)C)c1O`, the Potency was 61.1 µM (active).
As to `CCOCCOCCOCCO`, the Potency entry was “inactive”.
As to `Clc1ccccn1`, the Potency entry is “inactive”.
With `C=CCc1ccc(OC)c(OC)c1` the entry was “inactive”.
On to `C=CC(C)CCCC(C)(C)O` (stereo unspecified), for which the Potency result is “inactive and 61.1 µM (active)”.
With `CCCCCCCCCCO`, the Potency entry is “inactive”.
As for `CN(C)c1ccc(Cc2ccc(N(C)C)cc2)cc1`, the Potency is 48.8 µM (active) and 27.3 µM (active).
Consider `COc1ccc(OC)cc1`, for which the Potency result was “inactive”.
Take `CC1(C)CC(N)CC(C)(CN)C1` (stereo unspecified): the Potency entry is “inactive and 54.5 µM (active)”.
In the case of `CCCCCCCC=O` it was “inactive”; in that of `CC(=O)OC1CC(C)OC(C)O1` (stereo unspecified), “inactive”; in that of `COCCOC(=O)c1ccccc1C(=O)OCCOC`, “inactive”.
Take `CCCCCCCCCCN`: the Potency entry was “inactive”.
In the case of `CCCOC(=O)c1ccccc1` it was “inactive”; in that of `NC(=S)NNC(N)=S`, “inactive”; in that of `CC1(C)NC(=O)NC1=O`, “inactive”.
In the case of `CC(=O)c1ccc(O)cc1` it was “inactive”; in that of `CC(C)(C#N)c1cc(Cn2cncn2)cc(C(C)(C)C#N)c1`, “inactive”.
With `O=C(OCC1CCC2OC2C1)C1CCC2OC2C1` (stereo unspecified) the figure was 10.1 µM (active) and 9.69 µM (active).
As for `O=C(O)CCCCCCCCC(=O)O`, the Potency entry was “inactive”.
In the case of `CCCCCCC=O` it was “inactive and 43.3 µM (active)”.
In the case of `O=S(=O)(O)c1ccccc1` it was “inactive”; in that of `CC(C)OP(=O)(CP(=O)(OC(C)C)OC(C)C)OC(C)C`, “inactive”.
For the molecule `C=CC[N+](C)(C)CC=C`, the Potency entry was “inactive”.
Consider `CC(=O)OCc1ccco1`, for which the Potency is 27.3 µM (active).
With `O=C(O)c1ccc(S(=O)(=O)N(Cl)Cl)cc1`, the Potency was 43.5 µM (active).
